Assay outcomes from PubChem.
Sampled rows, rich in hits. Any-hit rate of the full collection: about 19%.
KB-3-1 tox: kills parental KB-3-1 adenocarcinoma cells; 1.4% of 400,000 active; AID 1347075; KB-3-1 viability, CellTiter-Glo ATP luminescence, 72 h; Potency, µM (top dose mostly 46.1 µM), usual class: cytotoxic; further: nearly all actives have a fitted effect of over 60% in size
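Multi-concentration cytotoxicity screen in KB-3-1 cells grown in DMEM lacking phenol red with 10% FBS. After 72 h at 37 °C with compound, ATP-dependent luminescence was recorded.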
HT1080 IDH1KD tx: kills HT-1080 cells with IDH1 knockdown; HT-1080 IDH1 knockdown viability, ATP luminescence, 48 h; 2% of 360,000 active; Potency, µM (doses to about 46.1 µM), for inactives: top-dose activity, negative = toxicity, usual class: cytotoxic;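 further: 0% = DMSO wells and -100% = cell-free medium wells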
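Viability of IDH1-knockdown HT-1080 fibrosarcoma cells was assessed by CellTiter-Glo after 48 h at 37 °C with titrated compound; concentration-effect curves were classified by fit quality and response size.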
TDP1 cell CPT: DT40-hTDP1 cell growth loss with CPT | chicken DT40 Tdp1-/-;hTDP1 cells + 20 nM CPT, ATP luminescence, 48 h | Potency, µM (series often up to 46.2 µM), inactives show top-dose activity change, negative = growth inhibition, actives largely listed as inhibitors | 12% of 420,000 active | AID 686979; further: nearly all actives have a fitted effect of over 55% in size
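Chicken DT40 Tdp1-/- cells complemented with human TDP1, 400 cells/well, exposed to compounds plus 20 nM camptothecin for at least 48 h at 37 C; viability read as ATP content by CellTiter-Glo luminescence.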
DT40 TDP1 no CPT: qHTS for Inhibitors of human tyrosyl-DNA phosphodiesterase 1 (TDP1): qHTS in cells in absence of CPT; DT40 Tdp1-/- hTDP1 cells, no CPT, ATP luminescence, 48 h; Potency, µM (series often up to 46.2 µM), without a hit: at the top dose activity change, negative = growth inhibition, hits mostly inhibitors; 15% of 420,000 active; AID 686978, 2013; further: nearly all actives have a fitted effect of over 55% in size
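DT40 Tdp1-/-;hTDP1 cells, no CPT (DMSO vehicle only), 400 cells/well; compounds pin-transferred; ≥48 hr, 37 °C; CellTiter-Glo 30 min RT dark, luminescence read.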
HT1080-NT tox: kills 2HG-producing HT-1080-NT fibrosarcoma cells | HT-1080-NT fibrosarcoma viability, CellTiter-Glo ATP luminescence, 48 h | Potency, µM (titrated, usually from 46.1 µM), without a hit: top-dose activity, negative = less viability, actives largely listed as cytotoxic | 1.6% of 360,000 active;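 further: NT is the 2HG producing partner of a matched IDH1 knockdown line; 0% = DMSO-treated cells and -100% = media-only wells without cells; nearly all actives have a fitted effect of over 55% in size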
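Fibrosarcoma NT cells, 750 per well in 5% FBS RPMI, were exposed to compound for 48 hours. Viability: CellTiter-Glo luminescence.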
KB-V1 cytotox: KB-V1 MDR subline cytotoxicity | KB-V1 MDR cells viability, CellTiter-Glo, 72 h | Potency, µM (titrated, usually from 46.1 µM), actives largely listed as cytotoxic | 3.4% of 400,000 active | AID 1347076; further: nearly all actives have a fitted effect of over 60% in size
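Following 72 h at 37 degrees C with compound, KB-V1 cell viability was read by CellTiter-Glo luminescence, medium being phenol-red-free DMEM plus 10% FBS; concentration-response parameters came from normalized, curve-fitted qHTS data.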
An asterisk follows results filed as active; i = inactive; ? = inconclusive; . = not tested or not shown. The call rests on the fitted dose curve; in most records, active means well fitted curve in the direction sought with a large enough effect; inconclusive means small, poorly fitted or top-dose-only effect, or another doubt; inactive means no such curve, though single readings can be large; an effect the other way counts as inactive or inconclusive. Unless noted, on the % scale 0 is the no-effect control and ±100 the full control effect; potency means the concentration at half of the fitted maximal effect.

SMILES | KB-3-1 tox | HT1080 IDH1KD tx | TDP1 cell CPT | DT40 TDP1 no CPT | HT1080-NT tox | KB-V1 cytotox
CCCC(=O)Nc1cccc(-c2cn3c(C)csc3n2)c1 | . | . | -26% | ? | . | .
CCOC(=O)C1=CCN(S(=O)(=O)c2ccccc2C)C1c1ccccc1 (configuration not stated) | i | -11% | 29µM* | 18µM* | -24% | i
CCN1CCN(CC(=O)NC2CCCCC2)C(=O)C1=O | i | 0% | 0% | 0% | -1% | i
CC(C)(C)OC(=O)C[C@H]1C/C=C\C[C@@H](CC(=O)N(CCO)Cc2ccccc2)C(=O)N[C@H](C(C)(C)C)COC1=O | i | 9% | ? | 15µM* | -5% | i
C/C=C/C(=O)Nc1cccc(C2=NOC3(C2)C[C@@H](C(N)=O)N(C(=O)C(c2ccccc2)c2ccccc2)C3)c1 (some centres not stated) | i | 3% | ? | ? | -2% | i
CCOc1ccc(OCC)c(NC(=O)C2COc3ccccc3O2)c1 (configuration not stated) | i | -11% | 6% | -23% | 2% | 21µM*
CCOc1ccc(NC(=O)N(Cc2cn(CC)c3ccccc23)C2CCCCCC2)cc1 | . | . | 9.2µM* | 21µM* | . | .
CCOc1ccc(N(CC(=O)NC2CCCC2)S(=O)(=O)c2c(C)noc2C)cc1 | i | 6% | -29% | -27% | 0% | i
Oc1ccc(C2C[C@H]3CC[C@@H]2C3)cc1O (some centres not stated) | i | ? | 12µM* | ? | ? | i
Cn1c(C=O)c(-c2ccc3c(c2)OCCO3)c2ccccc21 | i | -1% | ? | 18µM* | -10% | i
Cc1cc(C)nc(/N=C(\N)Nc2ccc(SC(F)F)cc2)n1 | ? | -14% | 13µM* | 12µM* | 5% | i
COc1ccc(CCNC(=O)c2cc(-c3ccco3)on2)cc1OC | 9.2µM* | -18% | 10µM* | 16µM* | -21% | 18µM*
O=C(O)C(CCc1ccccc1)N1C(=O)c2ccccc2C1=O (configuration not stated) | i | 11% | -5% | -13% | 12% | i
Cc1ccc(CNC(=O)c2cc(-c3ccc(Cl)cc3)on2)cc1 | i | . | 1% | -7% | . | i
CC(=C/c1ccccc1)/C=N/NC(=O)c1cccs1 | i | -22% | -13% | 5.2µM* | -17% | ?
CC1CCCN(S(=O)(=O)c2ccc(NC(=O)Cn3nnc(-c4ccccc4F)n3)cc2)C1 (configuration not stated) | i | ? | ? | 23µM* | ? | i
CC1C/C(=C\c2cccnc2)C(=O)/C(=C/c2cccnc2)C1 (configuration not stated) | ? | 2.9µM* | 0.82µM* | 0.73µM* | ? | ?
CCC(Sc1nc2c(sc3ccccc32)c(=O)n1CCc1ccccc1)C(=O)N(CC)CC (configuration not stated) | i | . | -26% | ? | . | i
OCc1ccccc1OCCCOc1cccc2cccnc12 | i | 6% | -1% | -10% | -11% | ?
CCOc1ccc(N2CC(c3nc4ccccc4n3Cc3cccc(C)c3)CC2=O)cc1 (configuration not stated) | i | . | ? | ? | . | i
O=C(C[n+]1ccncc1)c1ccc2ccccc2c1 | ? | . | -14% | ? | . | i
Cc1ccc(NC(=O)c2sc3ncn(CC(=O)N4CCN(c5ccccn5)CC4)c(=O)c3c2C)cc1F | i | 0% | ? | -17% | -15% | i
